What all share (experiment): PBM binding z-score (relative to random genomic background probes); higher = stronger binding; sequences stand for … in GC…GCGATTGACAGCGTAGAATGAAGG
Experiment [1] concerns FXR:RXRa (NR concentration 270 nM, RXRa partner concentration 90 nM). An outline of the steps: (§1)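 Scanned fluorescence from custom Agilent 4×180K protein-binding microarrays was regression-normalized. Binding z-scores use random background probes as reference. Ligand-free nuclear receptor dimers were incubated on the arrays for 1 h and detected with antibodies against each partner (one per run).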

In experiment [2] the test system is LXRa:RXRa (NR concentration 270 nM, RXRa partner concentration 90 nM). An outline of the steps:
as §1

The test system of experiment [3] is LXRa homodimer (NR concentration 270 nM). The method, boiled down:
as §1

The subject of experiment [4] is LXRb:RXRa (NR concentration 270 nM, RXRa partner concentration 90 nM). An outline of the steps: as §1
In experiment [5] the test system is LXRb homodimer (NR concentration 270 nM). The method, boiled down: as §1
Experiment [6] concerns PPARa:RXRa (NR concentration 270 nM, RXRa partner concentration 90 nM). The method, boiled down:
as §1

The test system of experiment [7] is PPARg:RXRa (NR concentration 180 nM, RXRa partner concentration 90 nM). The method, boiled down: as §1
Experiment [8] relates to PPARg:RXRa 270nM:90nM, anti-RXR (NR concentration 270 nM, RXRa partner concentration 90 nM). The method, boiled down:
as §1

For experiment [9], the system named is PPARg:RXRa 30nM:10nM, anti-RXR (NR concentration 30 nM, RXRa partner concentration 10 nM). The method, boiled down: as §1
Experiment [10] deals with PPARg:RXRa 90nM:30nM, anti-RXR (NR concentration 90 nM, RXRa partner concentration 30 nM). An outline of the steps:
as §1

In the case of GCAGACAGGTGAAACGCAAGTAACTCAGGGTGGC, the PBM binding z-score in experiment [1] is -0.454; in [2], -0.128; in [3], -0.469; in experiment [4], -0.359; in experiment [5] it was -0.954; in experiment [6] it was 0.613. The PBM binding z-score was 0.63 in experiment [7], -0.0352 in experiment [8], -0.456 in experiment [9] and -0.429 in [10].
Turning to CCTACTGGGCCAACAGGTCATTGATATCAACGTT, the PBM binding z-score in experiment [1] was 1.42; in [2] it was 1.52; in [3], 1.37; in [4] it was 1.98; in experiment [5] it was -0.204; in experiment [6], 3.21. The PBM binding z-score stood at 4.01 in experiment [7], 4.41 in experiment [8], 2.65 in experiment [9] and 4.24 in experiment [10].
As to TCGAGTAGGTTACCACTGGGGCATTCAGCTTTCT, the PBM binding z-score was -0.222 in experiment [1]; 0.889 in [2]; -0.872 in [3]; 0.314 in [4]; -0.76 in experiment [5]; 1.04 in experiment [6]. In addition, the PBM binding z-score in [7] was 0.354; in experiment [8] it was 1.12; in [9], 0.971; in experiment [10], 0.965.
Take ACTAGCAGGCCAAGTTTCGGTCACTCAAACAAAG: the PBM binding z-score in experiment [1] was -0.253; in experiment [2], -0.249; in [3], 0.38; in experiment [4], -0.133; in [5] it was -0.471; in experiment [6] it was -0.0764. The PBM binding z-score in experiment [7] is -0.26; in [8], -0.531; in experiment [9], -0.703; in experiment [10] it was -0.73.
CCCATTAGTTGACCATAAGGGCAACCGAAGCTCG: the PBM binding z-score in experiment [1] is 1.1; in [2], 0.851; in experiment [3], 0.582; in experiment [4] it was 0.755; in experiment [5] it was 0.614; in [6] it was 0.65. Further, the PBM binding z-score was 0.359 in experiment [7], 0.482 in [8], -0.068 in [9] and 0.346 in [10].
On to GCATATAGGTAATACAAGGTGAAAGTTCGATTGT, for which the PBM binding z-score in experiment [1] is 1.05; in experiment [2] it was 2.54; in experiment [3], 0.814; in experiment [4], 1.37; in experiment [5], -0.201; in experiment [6], 2.67. The PBM binding z-score came to 3.47 in experiment [7], 4.13 in experiment [8], 2.29 in [9] and 3.58 in experiment [10].
With GCTGCTAGGTCAACTGATGGTCAGCTGAAGCTCG, the PBM binding z-score is 4.05 in experiment [1]; 3.09 in experiment [2]; 0.169 in experiment [3]; 1.83 in experiment [4]; -0.22 in experiment [5]; 3.62 in experiment [6]. For the same sequence, the PBM binding z-score in experiment [7] came out at 2.6; in experiment [8], 2.86; in experiment [9], 0.554; in experiment [10], 2.21.
Turning to CCTTACGGGTCACTGACAGGTTATGGCATTTGGA, the PBM binding z-score was 5.56 in experiment [1]; 4.1 in [2]; 0.253 in experiment [3]; 3.08 in [4]; -0.323 in experiment [5]; 5.03 in experiment [6]. Also, the PBM binding z-score in experiment [7] stood at 4.2; in experiment [8], 4.62; in experiment [9], 1.67; in [10], 3.02.
Consider ATATGTAGGTTACATCCGGGTCGTTCAGGCTATG, for which the PBM binding z-score in experiment [1] came out at 1.06; in experiment [2] it was 2.86; in experiment [3] it was 0.557; in experiment [4], 1.67; in experiment [5], 0.653; in experiment [6] it was 3.5. For the same sequence, the PBM binding z-score was 5.18 in [7], 4.47 in experiment [8], 1.66 in experiment [9] and 3.49 in [10].
CGTCCAAGGTCAGCCGGTCAGTGAAAGCGACGTG: the PBM binding z-score in [1] is 5.37; in experiment [2] it was 3.63; in experiment [3], 0.364; in experiment [4], 2.5; in experiment [5], -0.165; in [6], 4.18. Further, the PBM binding z-score in experiment [7] worked out at 2.43; in experiment [8], 3.24; in experiment [9], 0.459; in [10], 1.79.
With GCGACTGGGGCATCAGCAGGTTACCATTACTTAA, the PBM binding z-score in experiment [1] was -0.552; in experiment [2], -0.326; in experiment [3], -0.0382; in experiment [4] it was 0.719; in [5] it was -1.11; in [6] it was 0.893. The PBM binding z-score was 0.716 in [7], 0.73 in [8], -0.277 in [9] and 0.0982 in [10].
ATACCAAGGTGATCGTGAGGTCGGTGATACTAAC: the PBM binding z-score in [1] was 0.882; in experiment [2], 0.302; in experiment [3], 0.1; in experiment [4], 0.211; in [5] it was -0.161; in [6], 0.78. Further, the PBM binding z-score in experiment [7] is 0.426; in experiment [8], -0.213; in experiment [9] it was -0.123; in experiment [10], -0.222.

(Values after the supplement of paper PMC6555819.)
